Test results published in PubChem BioAssay.

assay: growth modulation of vineyard yeast isolate – strain RM11-1a, OD600, basal, 24 h, primary screen (AID 1177);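 note: cultures grown under basal conditions with no added stressor; test concentration not given here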; details: S. cerevisiae RM11-1a growth, OD600, 24 h; higher = more signal, called active from +8 up or from −8 down

z-score, inactive:
C[C@]1(C(=O)NCc2ccccc2)c2ccccc2C(=O)N(Cc2ccc(OC(F)(F)F)cc2)[C@H]1c1ccc(CO)cc1 -0.593, O=C1O[C@@H](c2ccccc2)[C@@H](c2ccccc2)N2[C@@H](c3ccc(O)cc3)[C@]3(C(=O)Nc4ccc(C#CC5=CCCCC5)cc43)[C@@H](C(=O)O)[C@H]12 -2.61, O=C(O)[C@@]1(Cc2ccccc2)N=C(c2ccc(OCCCO)cc2)O[C@H]1c1ccccc1 0.291, NC(=O)NCC#Cc1ccc2c(c1)[C@]1(C(=O)N2)[C@H](C(=O)N2CCCCCCC2)[C@H]2C(=O)O[C@H](c3ccccc3)[C@H](c3ccccc3)N2[C@@H]1c1ccc(OCCO)cc1 2.12, CC(C)C[C@@H]1NC(=O)[C@H]2C[C@@H](C(=O)NCCCCCNC(=O)CS)[C@@H](c3cccc(OCCO)c3)N2C1=O -0.0734, COC(=O)[C@@]1(Cc2ccccc2)[C@H]2c3cc(C(=O)N4CCCC4)n(C)c3C[C@H]2CN1C(=O)c1ccccc1 0.513, Cc1ccc(S[C@]2(C(=O)NCC(C)C)CC(=O)N(Cc3ccccc3)[C@@H]2c2ccc(CO)cc2I)cc1 0.341, COCCOC(=O)N1C(=O)[C@@]2(c3cc(C#CCCO)ccc31)[C@H](c1ccccc1OCCO)N1[C@H](c3ccccc3)[C@H](c3ccccc3)OC(=O)[C@H]1[C@@H]2C(=O)N1CCN(c2ncccn2)CC1 2.18, CC(c1ccccc1)C(O)C1C=CC2C(=O)NC(=O)C2N1Nc1ccccn1 (centres undefined) 1.27
